# Laboratory results taken from the supplement of paper PMC6555819.
# What was measured:
# Assay in all cases: PBM binding z-score (relative to random genomic background probes); higher = stronger binding; sequences stand for … in GC…GCGATTGACAGCGTAGAATGAAGG
# [1] = test system: RARb homodimer (NR concentration 270 nM)
# In short: (§1)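 Regression normalization was applied to scanned fluorescence from custom Agilent 4×180K protein-binding microarrays. Before scanning, arrays were incubated 1 h with ligand-free nuclear receptor dimers, and binding was detected with antibodies against each partner (one per run). Binding z-scores use the random background probes as reference.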
# [2] = test system: RARg:RXRa (NR concentration 270 nM, RXRa partner concentration 90 nM)
# In short: as §1
# [3] = test system: RARg homodimer (NR concentration 270 nM)
# In short: as §1
# [4] = test system: RXRa DBDmut IVT, anti-RXR (DBD mutation: RXRa K156A/R161A, NR concentration 90 nM)
# In short: as §1
# [5] = test system: RXRa homodimer (NR concentration 180 nM)
# In short: as §1
# [6] = test system: THRa:RXRa (NR concentration 90 nM, RXRa partner concentration 90 nM)
# In short: as §1
# [7] = test system: THRa homodimer (NR concentration 90 nM)
# In short: as §1
# [8] = test system: VDR homodimer (NR concentration 270 nM)
# In short: as §1
Sequence,PBM binding z-score [1],PBM binding z-score [2],PBM binding z-score [3],PBM binding z-score [4],PBM binding z-score [5],PBM binding z-score [6],PBM binding z-score [7],PBM binding z-score [8]
ATCTCTAGGTAACCAAGTTCAGTGATTGCCGAAC,1.45,0.546,0.823,1.02,0.505,1.44,0.949,2.76
CCTATTAGTTGACCATAAGAGCAACCGAAGCTCG,0.851,0.678,0.927,0.811,0.6,0.468,0.721,1.03
TCTGCTAGATCAACGATGGTCAGCTAATCTGCTA,-0.588,-0.514,-0.512,-0.127,-0.276,-0.945,-1.71,-1.45
TCTTGGAGATCAAAGGTTAAGAAAGCCGAAGCCT,1.18,2.07,0.819,0.202,4.66,1.4,-0.671,-0.245
CCTAACAGGCCAGGGTCACTCAAGCATTTCGCTT,2.8,3.17,2.48,0.743,3.37,3.01,1.15,1.44
CCTAGTTTGTCAGGAGGTCACACACCGGATATGA,4.01,4.61,3.87,1.93,4.52,3.62,2.87,3.26
ATCGAAAGGTCGAGGTGAGCATAGAGAAAGGGAA,2.98,4.34,4.61,0.687,4.63,2.98,0.737,0.234
CCTTACGGGTTACGAGGTTATAGCACGACGAGCG,1.24,2.31,1.43,-0.0539,2.99,2.23,0.638,0.469
CTGGAAAGGTCGGTTGAGGTGAGTATACGGATAA,2.18,2.53,2.93,1.05,2.18,4.88,1.56,0.437
GCAGACAGGTGAAACGCAGGTAGCTCAGGGTGGC,-0.0117,0.108,-0.0233,-0.578,0.367,0.401,-0.86,-0.785
ATATGTAGCTTACATCCGGGTCATTCAGGCTATG,1.78,1.48,1.02,0.735,1.9,2.87,2.3,2.18
GCAGACAGGTGAAATGCAGGTAACTCAGGGTGGC,0.337,0.64,0.23,-0.341,0.602,1.38,-0.107,-0.285
CCGACTGGGGCATAAGGTTATCATAAGCCAGCCC,1.53,1.8,0.973,-0.174,1.14,1.78,0.629,0.13
TCTGCTAGGTCAACGATGGTCAGCTTATCTGCTA,3.56,4.14,4.75,1.26,2.49,3.22,0.783,-0.342
TCGAGTAGGTTAGTCGGGGCTTTCAGCCAACATA,-0.364,-0.483,-0.728,0.169,-0.346,1.11,-0.892,-0.862
CGTCCAAGGTCAAGGTCTGTGAAAGAGACTCGAA,3.88,6.09,6.55,3.21,5.2,3.83,2.46,1.78
CCTACTGGGCCTTCAGGTCATTGATATCAACGTT,2.18,1.13,1.39,-0.0421,0.791,3.15,3.23,1.64
GTACCAAGGTGAATATGTCGTTGATGAGTAGGCG,0.432,0.746,0.888,-0.0689,0.5,1.34,0.837,0.112
TAGGCTAGGTCAGATCGGGCCAGTATACGCTATA,2.06,2.87,3.61,-0.36,1.45,4.13,-0.412,-0.515

Sequence,PBM binding z-score [1],PBM binding z-score [2],PBM binding z-score [3],PBM binding z-score [4],PBM binding z-score [5],PBM binding z-score [6],PBM binding z-score [7],PBM binding z-score [8]
ATAATGAGGTTACCAAAGATCAGGGAAACGCTTG,1.15,2.37,1.95,1.32,2.72,2.8,1.1,0.486
CTCGATAGGTCGGTTGAGGTGAGTATACGGATAA,1.02,0.724,1.15,-0.0462,0.554,4.73,1.19,0.0696
CTCGAAAGGTTGTGCTCAGGTGAGTATACCAAAC,0.954,1.31,0.452,0.56,0.825,2.84,0.886,0.0434
CCTACTGGGCCACGAAAGGTCACTGATTCAGTGA,4.67,4.7,4.98,-0.0819,4.93,3.84,1.03,0.962
GCAGACAGGTGAAACGCAGGTAACTGAGGGTGGC,0.0628,0.86,0.142,-0.51,0.568,1.06,-0.377,-0.727
CTCGAAAGGTCGTGATCAGGTGAGTATACCAAAC,2.66,4.85,3.85,1.9,4.72,4.04,0.717,0.668
CAAGCTAGGTCAAGGTCAAAGTCGGTTTGTGCCA,4.92,6.04,6.71,2.89,5.73,4.39,3.51,4.44
CGTACTGGGCCATCAGGTCATTGATATCAACGTT,2.7,2.08,2.17,0.587,1.44,3.17,3.18,1.98
GCTCGGAGGACAAGGTCGGAGCTTTGTCCGTAGA,0.998,0.842,1.11,-0.395,0.103,1.37,0.277,-0.608
TAGCCTAGGTCAGATCTGGCCAGTATACGCTATA,1.82,2.73,3.49,-0.24,1.3,2.57,-0.423,-0.751
CCTACTGGGTCATCAGGTCATTGATATCAACGTT,4.25,5.07,5,2.14,4.38,3.97,3.17,3.06
CCTCGGAGGACAACAGGAGGTCAGAGGTGCCAGA,3.4,3.47,3.16,-0.191,2.1,2.88,0.822,1.13
CCTACTGAGCCACGAAAGGTCATTGATTCAGTGA,4.59,4.56,4.22,1.03,5.47,3.41,1.23,2.9
ATACCAAGGTGATCGTGAGGCCGTTGATACTAAC,0.758,0.629,0.127,0.132,0.254,2.05,1.14,0.643
GCGACTGGGGCAAAGCAGGCTACCATAAGGTTGG,0.228,0.143,0.207,-0.628,0.0152,1.59,-0.688,-0.862
CCTTACGAGTCACTCCAGGTTATAGCATCGGAGT,0.938,0.686,0.863,0.584,0.475,3.69,1.07,0.838
GCTGCTTGGTCAACTGATGGTCAGCTAAAGCTCG,0.641,0.828,0.795,0.0652,-0.182,-0.283,-0.699,-1.25
GCTCGGAGGACAAGGTCAGATCTTTGTCCGTAGA,3.06,3.19,3.28,0.628,2.46,3.17,1.58,0.872
AGAATGAGGGTACCAAAGATCAGGGAAACGCTTG,0.0111,0.44,0.506,0.104,0.821,0.502,-0.667,-0.0915

Sequence,PBM binding z-score [1],PBM binding z-score [2],PBM binding z-score [3],PBM binding z-score [4],PBM binding z-score [5],PBM binding z-score [6],PBM binding z-score [7],PBM binding z-score [8]
CAAACTAGGTCAAGGTCCAAGTCGGTTTGTGCCA,3.59,3.87,5.33,1.76,3,3.18,1.67,1.7
CAAACTAGGTCAGGAGGTCAAAGTCCGCTTCCCG,5.3,6.99,5.98,2.11,5.81,3.97,2.52,3.61
AGCTCTAGGTAACCAAGTTCAGTGAATGCCGAAC,1.25,0.159,0.348,0.428,0.269,1.14,0.629,2.43
CCGACTGGGGCAAGGTTACCAGAACGCACAGCCA,1.39,1.01,1.27,-0.418,1.07,1.06,-0.142,-0.475
GCAGACAGGTGAATCGCAGGTAACTCAGGGTGGC,0.0663,0.806,0.164,-0.612,0.449,1.31,-0.285,-0.754
TCGAGTAGGTTACCAATGGGGCATTCATCTTTCT,0.835,1.03,0.586,0.151,0.759,0.223,-0.282,-0.179
CGAACTAGGTCTTCCAGGACAGTGAATACATTGA,0.194,0.154,0.415,0.373,-0.0434,1.71,0.787,0.0101
CGTCCCAGGTCAGCAGGTCAGTGAAAGCGACGTG,3.99,4.83,4.51,0.368,3.25,3.56,2.19,0.573
GCTCGGAGGACAAGGTCATAGCTTTGTCCGTAGA,3.41,4.23,3.99,1.8,4.34,3.56,2.14,2.26
ATCTCTAGGTAAGACTCTGTTCAGTGAAGAACGC,0.515,-0.0818,0.134,0.365,0.0121,0.57,0.576,-0.00157
ACTATTAGTTGACTTAGGGCTACCGATACGACGC,-0.0045,0.457,0.61,0.644,0.257,1.21,0.349,0.385
CGTCCAAGGTCAGCAGGTCGGTGAAAGCGACGTG,4.14,5.49,6.04,2.37,4.37,3.57,1.92,1.3
CGAACTAGGTCATCCAGGCCAGTGAATACATTGA,3.18,4,4.59,2.18,2.85,3.23,1.19,1.33
CCTACTGGGCCACGAACGGTCATTGATTCAGTGA,1.91,0.72,1,-0.535,-0.0982,0.584,-0.505,-0.169
ACTATTAGTTGAGACGAGGGCAACCAATAGGTTG,1.29,0.956,0.987,0.665,0.753,2.89,0.217,0.676
GTTCCAAGGTGAATAGGTCGTTGATGAGTAGGCG,2.22,2.74,1.76,0.23,1.72,2.4,0.975,0.742
GCAGATAGGTGAAACGCAGGTAACTCAGGGTGGC,0.000492,0.873,0.288,-0.635,0.592,1.32,-0.559,-0.593
ATATGTGGGTTAGCTGGGGTCATTCAGACTAGGC,3.54,3.97,2.93,2.16,5.59,5,3.84,5.73
AGAACGAGGGTACGCTGAGTTGATAGCAGAGTAG,-0.336,0.424,0.303,0.994,0.16,0.2,-0.484,2.14
